SMILES strings stand for the structures. Results filed as inconclusive are left out. Values without a mark were called inactive. Active and inactive are the calls of the source. Calls follow the shape of the dose curve; as a rule, active = well fitted curve in the direction sought with a large enough effect in the repeat runs; inconclusive = weak or mixed curves; inactive = no such curve, though single readings can be large; an effect the other way counts as inactive or inconclusive.

In experiment [1] the target is Cytochrome P450 2C19 (Homo sapiens) (UniProt P33261). Description: Cytochrome P450 Family 2 Subfamily C Member 19 (CYP2C19) small molecule antagonists: luciferase reporter qHTS assay (AID 1671197). Also: nearly all actives have a fitted effect of over 65% in size. As to activity change, negative = inhibition: series mostly up to about 120 µM. A digest of the protocol: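 Relative luminescence units recorded 20 min after the detection reagent stopped a 1 h, 37C CYP2C19 reaction on proluciferin substrate, which was started by NADPH regeneration following 10 min room-temperature compound preincubation; ketoconazole positive control.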
Chain of Cytochrome P450 2C19 (Homo sapiens) (P33261 whole entry, looked up): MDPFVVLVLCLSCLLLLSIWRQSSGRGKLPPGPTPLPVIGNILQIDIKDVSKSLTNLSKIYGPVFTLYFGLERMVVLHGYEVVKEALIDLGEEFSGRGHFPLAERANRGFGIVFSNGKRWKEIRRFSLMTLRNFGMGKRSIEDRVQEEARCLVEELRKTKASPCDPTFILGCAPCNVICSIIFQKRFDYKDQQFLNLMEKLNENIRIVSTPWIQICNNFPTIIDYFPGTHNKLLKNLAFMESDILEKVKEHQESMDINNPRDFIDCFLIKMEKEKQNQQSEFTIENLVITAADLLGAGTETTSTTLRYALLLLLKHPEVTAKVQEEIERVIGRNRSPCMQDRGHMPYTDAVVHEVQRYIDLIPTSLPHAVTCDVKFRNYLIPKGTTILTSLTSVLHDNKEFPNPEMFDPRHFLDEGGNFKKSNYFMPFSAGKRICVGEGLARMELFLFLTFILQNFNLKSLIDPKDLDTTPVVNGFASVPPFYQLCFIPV

For experiment [2], the target named is Cytochrome P450 2C9 (Homo sapiens) (UniProt P11712). Put plainly: Cytochrome P450 Family 2 Subfamily C Member 9 (CYP2C9) small molecule antagonists: luciferase reporter qHTS assay (AID 1671198). Also: nearly all actives have a fitted effect of over 50% in size. As to activity change, negative = inhibition: series mostly up to about 120 µM. A digest of the protocol:
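P450-Glo proluciferin substrate with CYP2C9 enzyme; 10 min RT preincubation, then NADPH regeneration 1 h at 37C; luciferin detection reagent 20 min RT, luminescence in relative luminescence units.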
In general terms: Reporter assays use an easily measured gene product as a stand-in for the process of interest.

Experiment [3] deals with Cytochrome P450 1A2 (Homo sapiens) (UniProt P05177). Description: Cytochrome P450 Family 1 Subfamily A Member 2 (CYP1A2) small molecule antagonists: luciferase reporter qHTS assay (AID 1671199). Also: nearly all actives have a fitted effect of over 50% in size. As to activity change, negative = inhibition: series mostly up to about 120 µM. A digest of the protocol:
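Enzymatic CYP1A2 assay, human, luminescent: 10 min compound–enzyme–substrate preincubation, 1 h NADPH-dependent turnover, 20 min detection step, room temperature throughout. Reduced light indicates lower CYP1A2 activity.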

For experiment [4], the target named is Voltage-gated inwardly rectifying potassium channel KCNH2 (Homo sapiens) (UniProt Q12809). Description: Human Ether-a-go-go-Related Gene (hERG) channel small molecule antagonists: fluorescence cell-based qHTS assay (AID 1671200). Also: nearly all actives have a fitted effect of over 50% in size.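 As to activity change, negative = inhibition: hERG-expressing U2OS cells given a thallium stimulus after FluxOR II dye loading; series mostly up to about 77 µM.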 Put shortly: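 In this thallium-flux screen, overnight-cultured U2OS cells bearing the channel are dye-loaded in darkness for an hour, rested 10 min at room temperature, and then monitored kinetically at 480/540 nm for two minutes post-stimulus.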
Chain of Voltage-gated inwardly rectifying potassium channel KCNH2 (Homo sapiens) (Q12809 whole entry, looked up): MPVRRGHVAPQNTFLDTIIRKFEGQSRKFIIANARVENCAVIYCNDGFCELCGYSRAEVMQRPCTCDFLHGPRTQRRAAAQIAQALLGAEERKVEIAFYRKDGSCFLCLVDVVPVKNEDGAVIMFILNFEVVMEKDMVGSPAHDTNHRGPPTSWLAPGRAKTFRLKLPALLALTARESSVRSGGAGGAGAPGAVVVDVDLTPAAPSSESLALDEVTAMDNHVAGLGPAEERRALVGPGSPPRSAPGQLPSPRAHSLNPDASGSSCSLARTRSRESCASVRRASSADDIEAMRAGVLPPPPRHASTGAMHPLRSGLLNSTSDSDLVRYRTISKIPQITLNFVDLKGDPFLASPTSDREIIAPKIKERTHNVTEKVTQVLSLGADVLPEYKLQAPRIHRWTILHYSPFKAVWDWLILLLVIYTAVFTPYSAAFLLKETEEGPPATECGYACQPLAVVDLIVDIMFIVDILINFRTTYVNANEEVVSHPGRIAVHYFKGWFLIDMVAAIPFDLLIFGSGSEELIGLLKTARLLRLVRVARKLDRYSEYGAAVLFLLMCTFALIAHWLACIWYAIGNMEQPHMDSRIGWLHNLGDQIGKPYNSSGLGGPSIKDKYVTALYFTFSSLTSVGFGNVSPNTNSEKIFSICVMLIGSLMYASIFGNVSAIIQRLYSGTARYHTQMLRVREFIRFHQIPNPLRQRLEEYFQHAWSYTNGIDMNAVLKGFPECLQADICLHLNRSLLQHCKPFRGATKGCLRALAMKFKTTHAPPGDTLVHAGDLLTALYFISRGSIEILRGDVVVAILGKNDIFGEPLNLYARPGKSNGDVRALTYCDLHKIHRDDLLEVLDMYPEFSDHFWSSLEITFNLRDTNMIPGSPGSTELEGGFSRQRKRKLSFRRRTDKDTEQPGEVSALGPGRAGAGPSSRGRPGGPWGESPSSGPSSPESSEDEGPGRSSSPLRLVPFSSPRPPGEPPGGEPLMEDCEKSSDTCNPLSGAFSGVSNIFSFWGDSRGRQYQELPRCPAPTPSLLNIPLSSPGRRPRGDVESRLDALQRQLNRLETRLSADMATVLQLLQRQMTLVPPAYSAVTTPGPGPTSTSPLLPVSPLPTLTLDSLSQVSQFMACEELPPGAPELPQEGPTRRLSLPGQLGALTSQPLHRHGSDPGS

In experiment [5] the target is Cytochrome P450 3A4 (Homo sapiens) (UniProt P08684). Description: Cytochrome P450 Family 3 Subfamily A Member 4 (CYP3A4) small molecule antagonists: luciferase reporter qHTS assay (AID 1671201). Also: nearly all actives have a fitted effect of over 50% in size. As to activity change, negative = inhibition: series mostly up to about 120 µM. Put shortly: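 CYP3A4 activity was followed with a P450-Glo proluciferin substrate. Test compounds in DMSO were preincubated 10 min; NADPH regeneration then ran 1 h, and light output was read 20 min after detection reagent.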
Chain of Cytochrome P450 3A4 (Homo sapiens) (P08684 whole entry, looked up): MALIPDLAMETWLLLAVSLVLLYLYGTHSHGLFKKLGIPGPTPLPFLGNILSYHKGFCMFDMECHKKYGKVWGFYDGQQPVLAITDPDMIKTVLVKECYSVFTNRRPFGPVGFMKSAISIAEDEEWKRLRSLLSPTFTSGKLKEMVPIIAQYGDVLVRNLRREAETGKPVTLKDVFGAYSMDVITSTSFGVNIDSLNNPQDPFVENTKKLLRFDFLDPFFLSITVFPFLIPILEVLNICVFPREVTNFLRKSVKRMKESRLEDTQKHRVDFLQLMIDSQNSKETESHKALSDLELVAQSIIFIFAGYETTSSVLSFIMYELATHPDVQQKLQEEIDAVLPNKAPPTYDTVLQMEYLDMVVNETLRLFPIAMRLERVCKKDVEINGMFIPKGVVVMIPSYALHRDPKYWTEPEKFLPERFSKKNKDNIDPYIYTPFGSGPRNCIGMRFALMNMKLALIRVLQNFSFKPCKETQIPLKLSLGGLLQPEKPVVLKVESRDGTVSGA
% is scaled to controls: 0 for no effect and ±100 for the full control effect; potency is read from the fitted curve at half-maximal effect.

Chain of Cytochrome P450 2C9 (Homo sapiens) (P11712 whole entry, looked up): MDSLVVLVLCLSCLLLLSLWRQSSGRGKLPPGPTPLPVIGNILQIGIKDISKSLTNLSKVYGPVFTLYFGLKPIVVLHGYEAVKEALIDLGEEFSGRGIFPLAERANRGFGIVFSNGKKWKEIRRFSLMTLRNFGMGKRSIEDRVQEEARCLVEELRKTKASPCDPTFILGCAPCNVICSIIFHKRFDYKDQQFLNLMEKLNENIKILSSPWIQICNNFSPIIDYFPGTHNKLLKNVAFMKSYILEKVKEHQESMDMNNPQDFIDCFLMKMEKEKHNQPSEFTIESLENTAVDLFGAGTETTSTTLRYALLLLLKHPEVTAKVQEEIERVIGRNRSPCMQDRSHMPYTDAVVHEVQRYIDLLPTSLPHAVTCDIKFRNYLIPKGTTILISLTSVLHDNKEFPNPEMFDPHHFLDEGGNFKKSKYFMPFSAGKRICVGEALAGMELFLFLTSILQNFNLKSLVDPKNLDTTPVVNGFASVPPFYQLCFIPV
Chain of Cytochrome P450 1A2 (Homo sapiens) (P05177 whole entry, looked up): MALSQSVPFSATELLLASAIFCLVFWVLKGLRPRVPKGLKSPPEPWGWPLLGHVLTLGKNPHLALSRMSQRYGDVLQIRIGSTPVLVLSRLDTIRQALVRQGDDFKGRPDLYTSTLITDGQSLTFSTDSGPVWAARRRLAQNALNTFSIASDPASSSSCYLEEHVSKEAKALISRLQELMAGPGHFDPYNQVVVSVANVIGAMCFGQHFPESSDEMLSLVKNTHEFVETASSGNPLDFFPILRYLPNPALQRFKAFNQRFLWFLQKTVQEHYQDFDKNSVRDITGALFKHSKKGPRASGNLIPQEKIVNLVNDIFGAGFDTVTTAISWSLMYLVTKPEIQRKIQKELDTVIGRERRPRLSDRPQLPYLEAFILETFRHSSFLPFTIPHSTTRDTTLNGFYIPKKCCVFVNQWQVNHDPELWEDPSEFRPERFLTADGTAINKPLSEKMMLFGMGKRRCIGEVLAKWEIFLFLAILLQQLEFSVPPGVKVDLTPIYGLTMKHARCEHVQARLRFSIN

As to `C/C=C(/C(=C/C)c1ccc(OC(C)=O)cc1)c1ccc(OC(C)=O)cc1`, the Potency is 17.4 µM (active) in experiment [1] and 7.76 µM (active) in experiment [2]. The Potency entry in experiment [3], in experiment [4] and in experiment [5] was “inactive” in each case.
Consider `CCOC(=O)C(O)c1ccccc1` (stereo unspecified), for which the Potency result in experiment [1], in experiment [2], in experiment [3], in experiment [4] and in experiment [5] was “inactive” throughout.
Consider `CC(=O)OC[C@H]1O[C@@H](n2ncc(=O)[nH]c2=O)[C@H](OC(C)=O)[C@@H]1OC(C)=O`, for which the Potency result in experiment [1], in experiment [2], in experiment [3], in experiment [4] and in experiment [5] was “inactive” in each case.
Take `O=C(Nc1ccccc1)c1ccccc1O`: the Potency in experiment [1] was 22.4 µM (active); in experiment [2], 31.7 µM (active); in experiment [3], 5.03 µM (active). Further, the Potency result in experiment [4] and in experiment [5] was “inactive” throughout.
In the case of `CC(CSC(=O)c1ccccc1)C(=O)N1C[C@@H](Sc2ccccc2)C[C@H]1C(=O)O` (stereo partly specified), the Potency entry in experiment [1] and in experiment [3] was “inactive” in each case. Moreover, the activity change, negative = inhibition in experiment [2] is -9.74% [at 23.6 µM]; in experiment [4] it was 3.26% [at 15.8 µM]; in experiment [5], 15.7% [at 23.6 µM].
Take `CNC(=O)CN(CCN(CCN(CC(=O)[O-])CC(=O)NC)CC(=O)[O-])CC(=O)[O-].O.[Gd+3]`: the Potency result in experiment [1], in experiment [2], in experiment [3], in experiment [4] and in experiment [5] was “inactive” each time.
Take `CCCCCCCCO[C@@H]1O[C@H](CO)[C@@H](O)[C@H](O)[C@H]1O`: the Potency result in experiment [1], in experiment [2], in experiment [3] and in experiment [4] was “inactive” each time.
`Cn1c(=O)cc(Oc2ccc(F)cc2F)c2cnc(NCC(C)(C)O)nc21`: the Potency in experiment [1] is 71 µM (active); in experiment [2] it was 56.4 µM (active); in experiment [3], 28.3 µM (active). Besides, the Potency entry in experiment [4] and in experiment [5] was “inactive” each time.
With `CC1=CC=C(C(C)C)CC1`, the Potency was 35.6 µM (active) in experiment [1], 63.3 µM (active) in experiment [2], 31.7 µM (active) in experiment [3] and 39.9 µM (active) in experiment [5]. Moreover, the Potency entry in experiment [4] was “inactive”.
`CC1(c2ccccc2)OC(C(=O)O)=CC1=O` (stereo unspecified): the Potency entry in experiment [1], in experiment [2], in experiment [3] and in experiment [4] was “inactive” each time.
With `NS(=O)(=O)c1ccc(N2CCCCS2(=O)=O)cc1`, the Potency entry in experiment [1], in experiment [2], in experiment [3] and in experiment [4] was “inactive” throughout.
For `C[C@@H]1C[C@H]2[C@@H]3CCC4=CC(=O)C=C[C@]4(C)[C@@]3(F)[C@@H](O)C[C@]2(C)[C@@]1(O)C(=O)COC(=O)c1ccncc1`, the Potency in experiment [1] is 17.4 µM (active); in experiment [2], 7.76 µM (active). The Potency entry in experiment [3] and in experiment [4] was “inactive” each time.
With `CCOc1ccc(N=Nc2ccc(/C=C/c3ccc(N=Nc4ccc(OCC)cc4)cc3S(=O)(=O)O)c(S(=O)(=O)O)c2)cc1`, the Potency entry in experiment [1], in experiment [2] and in experiment [4] was “inactive” in each case. Also, the Potency in experiment [3] is 27.8 µM (active).
Turning to `CC(=O)NO`, the Potency entry in experiment [1], in experiment [2], in experiment [3] and in experiment [4] was “inactive” in each case.
Regarding `O=C(O)C1(C(=O)O)CCC1.[NH2-].[NH2-].[Pt+2]`, the Potency in experiment [1] was 21.9 µM (active); in experiment [2] it was 8.71 µM (active); in experiment [3], 13.8 µM (active). Moreover, the Potency entry in experiment [4] and in experiment [5] was “inactive” in each case.
For `Brc1c2ccccc2c(Br)c2ccccc12`, the activity change, negative = inhibition is -7.43% [at 10.5 µM] in experiment [1], -3.76% [at 10.5 µM] in experiment [2], -0.46% [at 6.97 µM] in experiment [4] and 1.1% [at 10.5 µM] in experiment [5]. In experiment [3], the Potency was 0.719 µM (active).
On to `CN1Cc2cc(C(=O)N3CCC(C4CCNCC4)CC3)ccc2NC(CC(=O)O)C1=O` (stereo unspecified), for which the Potency result in experiment [1], in experiment [2], in experiment [3], in experiment [4] and in experiment [5] was “inactive” throughout.
As to `N=c1ccn2c(n1)O[C@H]1[C@H](O)[C@@H](CO)O[C@H]12`, the Potency entry in experiment [1], in experiment [2], in experiment [3], in experiment [4] and in experiment [5] was “inactive” throughout.
In the case of `CN1CCC(N(Cc2cccs2)c2ccccc2)CC1`, the Potency result in experiment [1], in experiment [2], in experiment [3] and in experiment [5] was “inactive” throughout. Further, the Potency in experiment [4] was 2.68 µM (active).
With `Clc1ccc(Cn2c(CN3CCCC3)nc3ccccc32)cc1`, the Potency in experiment [1] was 0.776 µM (active); in experiment [2], 15.5 µM (active); in experiment [3], 18.2 µM (active); in experiment [4], 1.34 µM (active).
As to `Cc1oc2c(NC(=O)c3c(Cl)cccc3Cl)cccc2c1C(C)(C)O`, the Potency result in experiment [1] and in experiment [4] was “inactive” throughout. In addition, the figures for the Potency in experiment [2], in experiment [3] and in experiment [5] were 1.59 µM (active), 31.7 µM (active) and 28.3 µM (active), respectively.
As for `CCCCC(CC)COC(=O)COc1ccc(Cl)cc1Cl` (stereo unspecified), the Potency in experiment [1] is 20.3 µM (active); in experiment [2], 32.2 µM (active); in experiment [3], 25.6 µM (active); in experiment [5] it was 32.2 µM (active). For the same compound, the Potency result in experiment [4] was “inactive”.
`COc1cc(Cl)c(OC)cc1N`: the Potency in experiment [1] was 22.4 µM (active); in experiment [2], 35.6 µM (active); in experiment [3], 5.03 µM (active); in experiment [5], 31.7 µM (active). In addition, in experiment [4], the Potency result is “inactive”.
With `CCCCCCCCCCCc1ccccc1`, the Potency result in experiment [1], in experiment [2], in experiment [3] and in experiment [5] was “inactive” in each case.
As to `CN1C[C@H]2c3ccccc3Oc3ccc(Cl)cc3[C@@H]2C1`, the Potency entry in experiment [1], in experiment [2] and in experiment [5] was “inactive” throughout. The Potency in experiment [3] was 7.76 µM (active).
`CC(C)OC(=O)C(C)N(C(=O)c1ccccc1)c1ccc(F)c(Cl)c1` (stereo unspecified): the Potency was 3.56 µM (active) in experiment [1], 7.96 µM (active) in experiment [2], 63.3 µM (active) in experiment [3] and 89.4 µM (active) in experiment [5]. In addition, the Potency entry in experiment [4] is “inactive”.
The matching figures for `COC(C)OC`: “inactive”, “inactive”, “inactive”, “inactive” and “inactive”.
`NCC(=O)CCC(=O)O`: the Potency entry in experiment [1], in experiment [2], in experiment [3], in experiment [4] and in experiment [5] was “inactive” in each case.
Regarding `CCC(Cl)CCC(Cl)C(Cl)CC(Cl)C(Cl)C(Cl)CCl` (stereo unspecified), the Potency result in experiment [1], in experiment [2], in experiment [3], in experiment [4] and in experiment [5] was “inactive” in each case.

The values are drawn from PubChem BioAssay (Tox21).
